This is an account of results in paper PMC7862700, “An all-to-all approach to the identification of sequence-specific readers for epigenetic DNA modifications on cytosine”.

Assay in all cases: DAPPL (digital affinity profiling via proximity ligation, sequencing); 10 mM Tris-HCl pH 7.5, 50 mM NaCl, 1 mM DTT, 4% glycerol, room temperature, 30 min; GST-TFs on glutathione beads, 16-mer random dsDNA library, 0.1% formaldehyde crosslink after washing; high values mean tight binding
What all share (conditions): protein: recombinant; tags: N-terminal GST; dsDNA, one strand shown

One experiment has as its target T1, FLI1 (Homo sapiens, UniProt Q01543 1-452).
T1 sequence: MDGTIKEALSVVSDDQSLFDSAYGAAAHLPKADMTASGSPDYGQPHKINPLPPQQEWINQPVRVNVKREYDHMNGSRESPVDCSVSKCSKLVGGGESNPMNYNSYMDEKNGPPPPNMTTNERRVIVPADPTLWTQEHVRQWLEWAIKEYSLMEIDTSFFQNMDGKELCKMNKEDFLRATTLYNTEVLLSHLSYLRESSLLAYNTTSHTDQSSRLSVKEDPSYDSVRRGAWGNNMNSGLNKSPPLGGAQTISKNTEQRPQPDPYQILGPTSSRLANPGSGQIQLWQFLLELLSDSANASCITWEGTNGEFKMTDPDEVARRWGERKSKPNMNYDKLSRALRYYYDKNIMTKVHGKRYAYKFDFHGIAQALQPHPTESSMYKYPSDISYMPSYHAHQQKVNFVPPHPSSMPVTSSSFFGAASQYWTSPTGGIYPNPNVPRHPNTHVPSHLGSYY
The method in brief: (§1)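 Binding signal is each hexamer's read frequency for a factor divided by its frequency in the tag-only sample. The factors were GST-fused human transcription factors from yeast, captured on glutathione beads, DNA-barcoded and pooled with that sample. Pools were incubated with 200 nmole of a random double-stranded 16-mer DNA library in Tris/NaCl/DTT/glycerol buffer at room temperature for 30 min, then washed, crosslinked with 0.1% formaldehyde, proximity-ligated with BsaI/T4 ligase (1 h, 37 °C), PCR-amplified and sequenced on an Illumina NextSeq500.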

In another experiment the target is T2, ELK1 (Homo sapiens, UniProt P19419 1-428).
T2 sequence: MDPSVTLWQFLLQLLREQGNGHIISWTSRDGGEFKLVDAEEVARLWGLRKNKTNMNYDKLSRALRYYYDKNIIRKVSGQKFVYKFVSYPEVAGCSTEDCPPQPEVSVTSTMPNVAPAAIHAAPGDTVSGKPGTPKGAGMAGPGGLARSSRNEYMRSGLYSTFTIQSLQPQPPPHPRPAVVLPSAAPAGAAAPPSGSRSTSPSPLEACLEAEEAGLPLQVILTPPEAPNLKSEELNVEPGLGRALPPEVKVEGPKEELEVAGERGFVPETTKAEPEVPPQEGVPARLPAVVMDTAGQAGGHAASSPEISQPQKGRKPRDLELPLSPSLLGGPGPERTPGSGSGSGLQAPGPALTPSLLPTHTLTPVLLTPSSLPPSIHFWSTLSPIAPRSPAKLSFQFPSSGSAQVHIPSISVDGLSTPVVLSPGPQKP
The method in brief:
as §1

The target in another experiment is T3, GABPA (Homo sapiens, UniProt Q06546 1-454).
T3 sequence: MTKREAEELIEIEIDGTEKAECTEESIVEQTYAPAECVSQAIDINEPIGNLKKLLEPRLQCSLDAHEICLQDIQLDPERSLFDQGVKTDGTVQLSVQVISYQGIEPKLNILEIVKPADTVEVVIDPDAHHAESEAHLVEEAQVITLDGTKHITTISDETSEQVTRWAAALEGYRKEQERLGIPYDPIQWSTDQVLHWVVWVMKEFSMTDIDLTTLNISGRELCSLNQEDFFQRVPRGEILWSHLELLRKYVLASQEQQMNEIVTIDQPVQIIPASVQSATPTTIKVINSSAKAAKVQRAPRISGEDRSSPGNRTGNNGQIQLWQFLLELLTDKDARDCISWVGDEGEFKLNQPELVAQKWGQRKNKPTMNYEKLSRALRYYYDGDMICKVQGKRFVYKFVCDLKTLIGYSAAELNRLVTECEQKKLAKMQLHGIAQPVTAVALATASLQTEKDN
In a few lines:
as §1

The next experiment has as its target T4, ERG (Homo sapiens, UniProt P11308 1-479).
T4 sequence: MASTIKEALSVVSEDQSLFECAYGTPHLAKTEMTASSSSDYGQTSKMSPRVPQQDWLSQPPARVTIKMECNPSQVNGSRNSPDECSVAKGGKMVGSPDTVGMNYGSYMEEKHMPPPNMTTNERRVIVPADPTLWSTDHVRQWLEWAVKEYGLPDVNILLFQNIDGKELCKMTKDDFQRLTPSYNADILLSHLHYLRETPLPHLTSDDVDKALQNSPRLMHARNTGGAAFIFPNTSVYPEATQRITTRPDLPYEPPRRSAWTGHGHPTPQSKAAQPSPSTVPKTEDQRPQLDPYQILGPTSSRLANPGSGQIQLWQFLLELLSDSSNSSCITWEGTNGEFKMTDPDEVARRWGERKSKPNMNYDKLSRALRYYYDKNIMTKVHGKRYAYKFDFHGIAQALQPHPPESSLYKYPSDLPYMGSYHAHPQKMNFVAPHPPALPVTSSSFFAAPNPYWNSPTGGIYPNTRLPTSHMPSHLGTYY
The method in brief: as §1

The target in the next experiment is ELF1 (Homo sapiens, UniProt P32519 1-619). The method in brief:
as §1

A further experiment concerns the target T5, EHF (Homo sapiens, UniProt Q9NZC4 1-300).
T5 sequence: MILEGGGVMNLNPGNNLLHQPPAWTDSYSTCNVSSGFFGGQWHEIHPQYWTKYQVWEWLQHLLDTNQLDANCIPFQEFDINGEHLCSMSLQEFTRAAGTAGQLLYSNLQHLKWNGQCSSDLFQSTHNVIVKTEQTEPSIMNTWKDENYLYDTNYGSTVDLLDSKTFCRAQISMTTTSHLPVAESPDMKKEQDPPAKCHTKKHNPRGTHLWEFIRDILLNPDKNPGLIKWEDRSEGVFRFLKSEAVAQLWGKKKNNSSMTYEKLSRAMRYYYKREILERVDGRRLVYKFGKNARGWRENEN
In a few lines: as §1

Another experiment has as its target SPI1 (Homo sapiens, UniProt P17947 1-270). The method in brief:
as §1

A further experiment addresses SPIB (Homo sapiens, UniProt Q01892 1-262). In a few lines: as §1
A further experiment addresses T6, ELK3 (Homo sapiens, UniProt P41970 1-407).
T6 sequence: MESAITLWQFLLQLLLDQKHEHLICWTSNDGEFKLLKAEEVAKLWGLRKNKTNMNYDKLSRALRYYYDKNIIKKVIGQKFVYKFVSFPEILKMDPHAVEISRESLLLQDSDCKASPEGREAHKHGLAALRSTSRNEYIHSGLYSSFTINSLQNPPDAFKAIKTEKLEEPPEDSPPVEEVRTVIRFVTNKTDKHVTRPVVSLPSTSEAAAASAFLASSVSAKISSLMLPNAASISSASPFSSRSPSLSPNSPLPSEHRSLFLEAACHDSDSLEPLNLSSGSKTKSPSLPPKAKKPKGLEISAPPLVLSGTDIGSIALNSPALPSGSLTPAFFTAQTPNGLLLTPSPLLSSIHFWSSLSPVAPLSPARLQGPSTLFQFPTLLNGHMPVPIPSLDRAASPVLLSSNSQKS
The method in brief:
as §1

Chain of SPIB (Q01892 whole entry): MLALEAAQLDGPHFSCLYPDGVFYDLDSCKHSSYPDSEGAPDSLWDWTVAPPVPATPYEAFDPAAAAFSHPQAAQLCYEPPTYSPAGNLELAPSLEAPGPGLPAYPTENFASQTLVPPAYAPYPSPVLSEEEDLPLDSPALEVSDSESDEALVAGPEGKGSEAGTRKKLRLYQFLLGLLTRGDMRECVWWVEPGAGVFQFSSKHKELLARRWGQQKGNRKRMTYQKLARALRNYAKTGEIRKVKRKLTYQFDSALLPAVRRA
Chain of ELF1 (P32519 whole entry): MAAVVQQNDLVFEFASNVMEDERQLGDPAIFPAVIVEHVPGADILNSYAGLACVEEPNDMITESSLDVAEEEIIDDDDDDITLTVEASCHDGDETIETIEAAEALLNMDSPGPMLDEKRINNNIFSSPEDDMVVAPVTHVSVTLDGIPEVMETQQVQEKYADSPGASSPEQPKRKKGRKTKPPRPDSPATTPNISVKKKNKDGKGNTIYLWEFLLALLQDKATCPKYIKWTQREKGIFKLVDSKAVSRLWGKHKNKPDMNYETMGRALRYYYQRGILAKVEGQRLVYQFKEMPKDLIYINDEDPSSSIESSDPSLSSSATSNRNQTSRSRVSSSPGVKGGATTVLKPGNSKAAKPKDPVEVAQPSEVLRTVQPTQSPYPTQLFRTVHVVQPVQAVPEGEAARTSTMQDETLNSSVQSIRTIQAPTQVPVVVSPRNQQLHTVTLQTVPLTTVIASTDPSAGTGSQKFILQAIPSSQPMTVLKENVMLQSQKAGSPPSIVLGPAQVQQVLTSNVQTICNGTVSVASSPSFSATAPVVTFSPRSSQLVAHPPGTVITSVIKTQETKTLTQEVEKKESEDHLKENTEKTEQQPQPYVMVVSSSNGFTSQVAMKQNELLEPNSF

Turning to AATCTA, the binding signal with FLI1 is 1.07 fold enrichment (6-mer frequency, TF over GST control); with ELK1, 1.06 fold enrichment (6-mer frequency, TF over GST control); in the experiment with GABPA it was 1.05 fold enrichment (6-mer frequency, TF over GST control); with ERG, 1.17 fold enrichment (6-mer frequency, TF over GST control); in the experiment with ELF1, 1.17 fold enrichment (6-mer frequency, TF over GST control); with EHF it was 1.17 fold enrichment (6-mer frequency, TF over GST control). In addition, the binding signal in the experiment with SPI1 was 1.12 fold enrichment (6-mer frequency, TF over GST control); with SPIB it was 1.17 fold enrichment (6-mer frequency, TF over GST control); with ELK3, 1.12 fold enrichment (6-mer frequency, TF over GST control).
In the case of ACATGC, the binding signal with FLI1 was 1.31 fold enrichment (6-mer frequency, TF over GST control); in the experiment with ELK1 it was 1.2 fold enrichment (6-mer frequency, TF over GST control); in the experiment with GABPA, 1.33 fold enrichment (6-mer frequency, TF over GST control); with ERG, 1.24 fold enrichment (6-mer frequency, TF over GST control); in the experiment with ELF1, 1.36 fold enrichment (6-mer frequency, TF over GST control); with EHF, 1.24 fold enrichment (6-mer frequency, TF over GST control). In addition, the binding signal is 1.19 fold enrichment (6-mer frequency, TF over GST control) with SPI1; 1.2 fold enrichment (6-mer frequency, TF over GST control) with SPIB; 1.34 fold enrichment (6-mer frequency, TF over GST control) in the experiment with ELK3.
As for ATCTGC, the binding signal with FLI1 was 1.3 fold enrichment (6-mer frequency, TF over GST control); with ELK1 it was 1.28 fold enrichment (6-mer frequency, TF over GST control); with GABPA, 1.47 fold enrichment (6-mer frequency, TF over GST control); in the experiment with ERG, 1.37 fold enrichment (6-mer frequency, TF over GST control); in the experiment with ELF1, 1.45 fold enrichment (6-mer frequency, TF over GST control); with EHF, 1.34 fold enrichment (6-mer frequency, TF over GST control). Besides, the binding signal is 1.44 fold enrichment (6-mer frequency, TF over GST control) in the experiment with SPI1; 1.41 fold enrichment (6-mer frequency, TF over GST control) with SPIB; 1.34 fold enrichment (6-mer frequency, TF over GST control) with ELK3.
For the sequence TTCTTC, the binding signal is 1.92 fold enrichment (6-mer frequency, TF over GST control) in the experiment with FLI1; 1.87 fold enrichment (6-mer frequency, TF over GST control) in the experiment with ELK1; 1.79 fold enrichment (6-mer frequency, TF over GST control) in the experiment with GABPA; 1.87 fold enrichment (6-mer frequency, TF over GST control) in the experiment with ERG; 1.85 fold enrichment (6-mer frequency, TF over GST control) with ELF1; 1.75 fold enrichment (6-mer frequency, TF over GST control) with EHF. The binding signal with SPI1 is 1.8 fold enrichment (6-mer frequency, TF over GST control); with SPIB it was 1.9 fold enrichment (6-mer frequency, TF over GST control); with ELK3, 2.25 fold enrichment (6-mer frequency, TF over GST control).
As to CATATA, the binding signal with FLI1 is 1.17 fold enrichment (6-mer frequency, TF over GST control); in the experiment with ELK1, 1.07 fold enrichment (6-mer frequency, TF over GST control); with GABPA it was 1.14 fold enrichment (6-mer frequency, TF over GST control); in the experiment with ERG it was 1.08 fold enrichment (6-mer frequency, TF over GST control); with ELF1, 1.12 fold enrichment (6-mer frequency, TF over GST control); in the experiment with EHF, 1.06 fold enrichment (6-mer frequency, TF over GST control). In addition, the binding signal with SPI1 was 1.06 fold enrichment (6-mer frequency, TF over GST control); in the experiment with SPIB, 1.06 fold enrichment (6-mer frequency, TF over GST control); with ELK3 it was 1.22 fold enrichment (6-mer frequency, TF over GST control).
With CCCTAC, the binding signal in the experiment with FLI1 is 1.5 fold enrichment (6-mer frequency, TF over GST control); in the experiment with ELK1, 1.49 fold enrichment (6-mer frequency, TF over GST control); in the experiment with GABPA it was 1.33 fold enrichment (6-mer frequency, TF over GST control); with ERG, 1.33 fold enrichment (6-mer frequency, TF over GST control); in the experiment with ELF1, 1.4 fold enrichment (6-mer frequency, TF over GST control); with EHF, 1.33 fold enrichment (6-mer frequency, TF over GST control). The binding signal was 1.36 fold enrichment (6-mer frequency, TF over GST control) with SPI1; 1.25 fold enrichment (6-mer frequency, TF over GST control) with SPIB; 1.65 fold enrichment (6-mer frequency, TF over GST control) with ELK3.
As for AATCTC, the binding signal is 1.26 fold enrichment (6-mer frequency, TF over GST control) with FLI1; 1.21 fold enrichment (6-mer frequency, TF over GST control) with ELK1; 1.28 fold enrichment (6-mer frequency, TF over GST control) with GABPA; 1.19 fold enrichment (6-mer frequency, TF over GST control) with ERG; 1.16 fold enrichment (6-mer frequency, TF over GST control) in the experiment with ELF1; 1.27 fold enrichment (6-mer frequency, TF over GST control) with EHF. Besides, the binding signal with SPI1 was 1.16 fold enrichment (6-mer frequency, TF over GST control); in the experiment with SPIB, 1.2 fold enrichment (6-mer frequency, TF over GST control); with ELK3, 1.15 fold enrichment (6-mer frequency, TF over GST control).
For the sequence TCGCCT, the binding signal with FLI1 was 1.32 fold enrichment (6-mer frequency, TF over GST control); with ELK1, 1.36 fold enrichment (6-mer frequency, TF over GST control); with GABPA, 1.2 fold enrichment (6-mer frequency, TF over GST control); in the experiment with ERG, 1.31 fold enrichment (6-mer frequency, TF over GST control); with ELF1 it was 1.21 fold enrichment (6-mer frequency, TF over GST control); in the experiment with EHF, 1.34 fold enrichment (6-mer frequency, TF over GST control). Further, the binding signal was 1.16 fold enrichment (6-mer frequency, TF over GST control) with SPI1; 1.23 fold enrichment (6-mer frequency, TF over GST control) with SPIB; 1.15 fold enrichment (6-mer frequency, TF over GST control) in the experiment with ELK3.
